This is part of a sample that, as a whole, favours compounds with a hit. Of some 79,000 tested, about 15% had one in any assay. Values without a mark were called inactive. The source made the active and inactive calls. Rule as the data show it: active = growth inhibition above about 70%; inactive = the rest.

The nature of one test: NCI Yeast Anticancer Drug Screen. Data for the mlh1 rad18 strain (AID 175). Conditions: S. cerevisiae mlh1 rad18 strain growth inhibition; at 5.0 µM (retest, dose inferred, filed as 0.5); stronger effect = higher value. Summed up:
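Vehicle-treated cultures served as the reference for growth inhibition in a yeast strain carrying DNA damage repair alterations exposed to each compound.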
For the compound `CCCCCCCCCCCCCCOC(=O)C(N)Cc1ccc(O)cc1` (stereo not given), the growth inhibition is 7%.
`CN(C)c1ccc(C(O)(Cc2cccc(C#N)c2)c2ccc(N(C)C)cc2)cc1`: the growth inhibition is -2%.
On to `O=C(NNC(=O)c1cccc(C(=O)NNC(=O)c2ccc(Cl)c(Cl)c2)n1)c1ccc(Cl)c(Cl)c1`, for which the growth inhibition was 49%.
Same read-out and setting: the value for `C=C1C(=O)O[C@H]2[C@H](OC(C)=O)[C@@H](C)CCC/C(C)=C/CC[C@@]3(C)O[C@@H]3C[C@@H]12` was 22%; that for `O=C(c1ccccc1)C1OC1c1ccccc1Cl` (stereo not given) was 12%; that for `[N-]=[N+]=Nc1ccc(SSCCC(=O)ON2C(=O)CCC2=O)cc1` was 38%.
On the same count and under the same terms, the value for `Cc1cc(N(CCC#N)CCC#N)ccc1/C(N=Nc1cccc([N+](=O)[O-])c1)=N/NC(=O)c1cc(Cl)ccc1O` was 12%; that for `CC(C)/C(Cl)=N\OC(=O)Nc1ccc(S(N)(=O)=O)cc1` was 22%.
On to `CCCCCCCCCCCCCC(=O)OCC(O)CO` (stereo not given), for which the growth inhibition is 3%.
Same read-out and setting: the value for `O=C1C=CC(=O)N1C1CCCCC1` was 98% (active); that for `CCCCCCCCCCCC(=O)OCC1OC(n2cc(F)c(=O)[nH]c2=O)C(N)C(O)C1O` (stereo not given) was 24%.
For the compound `CN(C)c1ccc(C2C=C(c3ccccc3)Oc3ccccc32)cc1` (stereo not given), the growth inhibition is 95% (active).
Same read-out and setting: as for `CS(=O)(=O)OCCN(CCOS(C)(=O)=O)c1ccc(C=Nc2cccc(Cl)c2)cc1`, the figure is 70% (active).
Same read-out and setting: as for `O=C1C(=O)N(c2cc(Cl)ccc2Cl)C(=O)C(=O)C1c1nc2ccccc2o1`, the figure is 12%; as for `CC1=NC(=Cc2ccc(Cl)cc2)C(=O)N1n1c(-c2ccccc2)nc2ccccc2c1=O`, 5%; as for `C/C(=N/Nc1ccc([N+](=O)[O-])cc1[N+](=O)[O-])C1=CCC(C(C)(C)C)CC1` (stereo not given), -7%.
The same measure, in the same setting: as for `Cc1ccc(C)c(N2C(=O)C(=O)C(c3nc4ccccc4o3)/C(=N\NC(=O)c3ccccc3O)C2=O)c1` (stereo not given), the figure is 5%; as for `O=C(/C=C/C=C/c1ccccc1)c1ccco1`, -19%; as for `O=C1CCC(=O)c2c1c(O)c1ccncc1c2O`, 41%.
As for `CNC(=O)OC(C)CN1c2ccccc2Sc2ccc(Cl)cc21` (stereo not given), the growth inhibition is 19%.
Same read-out and setting: the value for `c1coc(C2=Nc3cccc4cccc(c34)N2)c1` was -13%.
Same read-out and setting: the value for `CCOC(=O)[C@]12CCC[C@@]1(O)NC(=O)c1cnccc12` was 0%; that for `Cc1cccc(C)c1N1C(=O)C2Nc3ccccc3SC2C1=O` (stereo not given) was 11%; that for `CCc1cccc(C(C)(C)C)c1NC(=S)N/C=C(\c1ccccc1)S(=O)Cc1ccccc1` (stereo not given) was 14%.
As to `CC(=O)Nc1ccc(-c2cnc3ccccc3c2)cc1`, the growth inhibition was 17%.
On the same count and under the same terms, the value for `OCC(CO)C1c2cccc3ccc4cccc1c4c23` was -4%; that for `O=C1CC(=S)NC(=S)N1` was -3%.
Still for that read-out and setting: as for `Cc1c2ccnc(C(N)=O)c2c(C)c2c1[nH]c1ccccc12`, the figure is 12%.
Same read-out and setting: the value for `CCC(=O)Sc1ccccc1C(=O)Nc1ccc(Cl)cc1` was 29%; that for `O=C(O)c1c(Cl)c(Cl)c(Cl)c(Cl)c1-c1c2cc(I)c(=O)c(I)c-2oc2c(I)c(O)c(I)cc12` was 97% (active); that for `C=C/C=C/CC=C` was -120%.
Take `Cc1ccccc1N1CCN(c2c3c(nc4ccccc24)CCCCC3)CC1`: the growth inhibition is -4%.
As for `N/N=C(\N)c1ccc2ccc3cccnc3c2n1`, the growth inhibition was 13%.
In the case of `CCCCCC(CCCCC)C(=O)O`, the growth inhibition was -1%.
For the compound `O=Cc1cc(S(=O)(=O)c2ccc(O)c(C=O)c2)ccc1O`, the growth inhibition was 26%.
The same measure, in the same setting: the value for `Cc1ccc(C)c(N2C(=O)C(=O)C(c3nc4ccccc4o3)C(=O)C2=O)c1` was 15%; that for `COC(=O)c1cc(C)c2sc3ccccc3c2c1C` was -3%; that for `O=C1NC(=O)N(c2ccc(Cl)c(Cl)c2)C1=O` was -4%.
The same measure, in the same setting: as for `Clc1ccc2oc(N3CCCCC3)nc2c1`, the figure is 4%; as for `Cc1ccc(N=NC(C(=O)c2ccccc2)C(=O)c2ccccc2)cc1`, -2%.

The same test, now with this note: S. cerevisiae mlh1 rad18 strain growth inhibition; at 50.0 µM (retest, dose inferred, filed as 5.0); stronger effect = higher value.
Turning to `CCCCCCCCCCCCCCOC(=O)C(N)Cc1ccc(O)cc1` (stereo not given), the growth inhibition is 97% (active).
The same measure, in the same setting: as for `CN(C)c1ccc(C(O)(Cc2cccc(C#N)c2)c2ccc(N(C)C)cc2)cc1`, the figure is -70%; as for `O=C(NNC(=O)c1cccc(C(=O)NNC(=O)c2ccc(Cl)c(Cl)c2)n1)c1ccc(Cl)c(Cl)c1`, 71% (active).
For the compound `C=C1C(=O)O[C@H]2[C@H](OC(C)=O)[C@@H](C)CCC/C(C)=C/CC[C@@]3(C)O[C@@H]3C[C@@H]12`, the growth inhibition is 99% (active).
On the same count and under the same terms, as for `O=C(c1ccccc1)C1OC1c1ccccc1Cl` (stereo not given), the figure is 78% (active).
Turning to `[N-]=[N+]=Nc1ccc(SSCCC(=O)ON2C(=O)CCC2=O)cc1`, the growth inhibition is 98% (active).
On the same count and under the same terms, the value for `Cc1cc(N(CCC#N)CCC#N)ccc1/C(N=Nc1cccc([N+](=O)[O-])c1)=N/NC(=O)c1cc(Cl)ccc1O` was 29%; that for `CC(C)/C(Cl)=N\OC(=O)Nc1ccc(S(N)(=O)=O)cc1` was 38%.
Same read-out and setting: as for `CCCCCCCCCCCCCC(=O)OCC(O)CO` (stereo not given), the figure is 12%.
Still for that read-out and setting: as for `O=C1C=CC(=O)N1C1CCCCC1`, the figure is 99% (active); as for `CCCCCCCCCCCC(=O)OCC1OC(n2cc(F)c(=O)[nH]c2=O)C(N)C(O)C1O` (stereo not given), 24%; as for `CN(C)c1ccc(C2C=C(c3ccccc3)Oc3ccccc32)cc1` (stereo not given), 96% (active).
In the case of `CS(=O)(=O)OCCN(CCOS(C)(=O)=O)c1ccc(C=Nc2cccc(Cl)c2)cc1`, the growth inhibition was 95% (active).
As to `O=C1C(=O)N(c2cc(Cl)ccc2Cl)C(=O)C(=O)C1c1nc2ccccc2o1`, the growth inhibition is 12%.
In the case of `CC1=NC(=Cc2ccc(Cl)cc2)C(=O)N1n1c(-c2ccccc2)nc2ccccc2c1=O`, the growth inhibition was 59%.
Same read-out and setting: as for `C/C(=N/Nc1ccc([N+](=O)[O-])cc1[N+](=O)[O-])C1=CCC(C(C)(C)C)CC1` (stereo not given), the figure is -6%; as for `Cc1ccc(C)c(N2C(=O)C(=O)C(c3nc4ccccc4o3)/C(=N\NC(=O)c3ccccc3O)C2=O)c1` (stereo not given), 7%; as for `O=C(/C=C/C=C/c1ccccc1)c1ccco1`, 44%.
The same measure, in the same setting: the value for `O=C1CCC(=O)c2c1c(O)c1ccncc1c2O` was 99% (active).
Same read-out and setting: as for `CNC(=O)OC(C)CN1c2ccccc2Sc2ccc(Cl)cc21` (stereo not given), the figure is 98% (active); as for `c1coc(C2=Nc3cccc4cccc(c34)N2)c1`, 96% (active); as for `CCOC(=O)[C@]12CCC[C@@]1(O)NC(=O)c1cnccc12`, 97% (active).
As to `Cc1cccc(C)c1N1C(=O)C2Nc3ccccc3SC2C1=O` (stereo not given), the growth inhibition was 95% (active).
The same measure, in the same setting: the value for `CCc1cccc(C(C)(C)C)c1NC(=S)N/C=C(\c1ccccc1)S(=O)Cc1ccccc1` (stereo not given) was 62%; that for `CC(=O)Nc1ccc(-c2cnc3ccccc3c2)cc1` was 29%.
On to `OCC(CO)C1c2cccc3ccc4cccc1c4c23`, for which the growth inhibition was 49%.
For the compound `O=C1CC(=S)NC(=S)N1`, the growth inhibition is -5%.
As to `Cc1c2ccnc(C(N)=O)c2c(C)c2c1[nH]c1ccccc12`, the growth inhibition was 97% (active).
Still for that read-out and setting: as for `CCC(=O)Sc1ccccc1C(=O)Nc1ccc(Cl)cc1`, the figure is 65%.
For the compound `O=C(O)c1c(Cl)c(Cl)c(Cl)c(Cl)c1-c1c2cc(I)c(=O)c(I)c-2oc2c(I)c(O)c(I)cc12`, the growth inhibition was 97% (active).
Still for that read-out and setting: as for `C=C/C=C/CC=C`, the figure is -90%; as for `Cc1ccccc1N1CCN(c2c3c(nc4ccccc24)CCCCC3)CC1`, 94% (active).
Still for that read-out and setting: as for `N/N=C(\N)c1ccc2ccc3cccnc3c2n1`, the figure is 79% (active); as for `CCCCCC(CCCCC)C(=O)O`, 60%.
In the case of `O=Cc1cc(S(=O)(=O)c2ccc(O)c(C=O)c2)ccc1O`, the growth inhibition is 22%.
Same read-out and setting: as for `Cc1ccc(C)c(N2C(=O)C(=O)C(c3nc4ccccc4o3)C(=O)C2=O)c1`, the figure is 98% (active).
On the same count and under the same terms, the value for `COC(=O)c1cc(C)c2sc3ccccc3c2c1C` was 38%.
On the same count and under the same terms, as for `O=C1NC(=O)N(c2ccc(Cl)c(Cl)c2)C1=O`, the figure is 4%; as for `Clc1ccc2oc(N3CCCCC3)nc2c1`, 11%.
For `Cc1ccc(N=NC(C(=O)c2ccccc2)C(=O)c2ccccc2)cc1`, the growth inhibition was 95% (active).

Source of the values: PubChem BioAssay (NCI).
